# In PubChem BioAssay (NCATS):
# Results filed as inconclusive are left out. Where a call stands in place of a potency, no number is given. The source made the active and inactive calls. Unless noted, calls follow the shape of the dose curve; as a rule, active = well fitted curve in either direction with a large enough effect (not every such curve was filed as active); inconclusive = small, poorly fitted or top-dose-only effect, or another doubt; inactive = flat fitted curve, though single readings scatter.
# Key:
# [1] = AP1 Signaling Pathway (AID 357);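 also: ME-180 reporter cells stimulated with EGF at its EC50 level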
# How it was run: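 Beta-lactamase reporter under AP-1 response element, ME-180 background. Stimulus: EC50 EGF. Compound exposure 5 h, 37 °C. Detection: CCF4, 2.5 h RT, 460/530 nm. Values: AC50 from titration.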
# [2] = biological target: Cytochrome P450 1A2 (Homo sapiens) (UniProt P05177); test: p450-cyp1a2 (AID 410; calls by dose curve)
# Chain of Cytochrome P450 1A2 (Homo sapiens) (P05177 whole entry, looked up): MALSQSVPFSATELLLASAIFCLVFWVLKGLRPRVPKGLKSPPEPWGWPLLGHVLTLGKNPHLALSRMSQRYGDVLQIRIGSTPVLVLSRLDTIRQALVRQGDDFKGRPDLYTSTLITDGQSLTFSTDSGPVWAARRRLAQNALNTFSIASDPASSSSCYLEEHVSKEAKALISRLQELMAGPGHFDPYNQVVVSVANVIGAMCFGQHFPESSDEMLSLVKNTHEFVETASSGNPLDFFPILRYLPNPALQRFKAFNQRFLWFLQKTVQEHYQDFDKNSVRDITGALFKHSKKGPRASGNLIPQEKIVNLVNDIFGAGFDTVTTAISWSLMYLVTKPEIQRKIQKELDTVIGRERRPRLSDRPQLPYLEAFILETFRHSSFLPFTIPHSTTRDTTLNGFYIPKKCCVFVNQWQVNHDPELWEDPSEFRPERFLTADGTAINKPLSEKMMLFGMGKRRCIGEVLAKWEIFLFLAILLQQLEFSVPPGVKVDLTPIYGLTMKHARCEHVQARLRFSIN
# How it was run: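 Human CYP1A2 (20nM) demethylated Luciferin-ME at its Km (100uM) in 100mM KPO4. After 10 min compound preincubation, NADPH regeneration ran the reaction 60 min at room temperature. Luciferin was read by luminescence, normalized to 57 uM furafylline.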
# [3] = NFAT Signaling Pathway (AID 444); conditions: Jurkat NFAT-bla M1, carbachol, beta-lactamase ratio, 5 h; at 17.2 µM (top of the series) unless noted;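 also: carbachol stimulus at about its EC50 of 1 µM final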
# How it was run: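 Jurkat cells with NFAT-driven β-lactamase reporter and co-expressed M1 receptor, stimulated with carbachol (final 1 uM, ~EC50), compound titration, 5 h at 37 °C. CCF4 loaded 1 h at RT; 460/530 nm ratio gave %activity and AC50.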
# [4] = Stat Signaling Pathway (AID 446);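 also: ME-180 cervical cancer cells given 40 pM IL-6 alongside compound; SIE-controlled beta-lactamase reporter measured as 460/530 nm FRET emission ratio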
# How it was run: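 ME-180 cells carrying a SIE-driven beta-lactamase reporter are stimulated with 40 pM IL-6 for 5 h at 37C in the presence of compound. The 460/530 nm FRET substrate ratio is read after 2.5 h at RT. Data are normalised to 300 pM IL-6 and to 125 nM JAK inhibitor controls.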
# [5] = biological target: Glucocorticoid receptor (Homo sapiens) (UniProt P04150); test: GR-GFP Redistribution (AID 450;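 active = compounds whose dose series gives a full or clear partial fitted curve of increased nuclear translocation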; also: potency is read from the fitted curve at half-maximal effect); conditions: U2OS GR-GFP nuclear translocation, laser cytometry, 2 h
# Chain of Glucocorticoid receptor (Homo sapiens) (P04150 whole entry, looked up, the tested form may be a part): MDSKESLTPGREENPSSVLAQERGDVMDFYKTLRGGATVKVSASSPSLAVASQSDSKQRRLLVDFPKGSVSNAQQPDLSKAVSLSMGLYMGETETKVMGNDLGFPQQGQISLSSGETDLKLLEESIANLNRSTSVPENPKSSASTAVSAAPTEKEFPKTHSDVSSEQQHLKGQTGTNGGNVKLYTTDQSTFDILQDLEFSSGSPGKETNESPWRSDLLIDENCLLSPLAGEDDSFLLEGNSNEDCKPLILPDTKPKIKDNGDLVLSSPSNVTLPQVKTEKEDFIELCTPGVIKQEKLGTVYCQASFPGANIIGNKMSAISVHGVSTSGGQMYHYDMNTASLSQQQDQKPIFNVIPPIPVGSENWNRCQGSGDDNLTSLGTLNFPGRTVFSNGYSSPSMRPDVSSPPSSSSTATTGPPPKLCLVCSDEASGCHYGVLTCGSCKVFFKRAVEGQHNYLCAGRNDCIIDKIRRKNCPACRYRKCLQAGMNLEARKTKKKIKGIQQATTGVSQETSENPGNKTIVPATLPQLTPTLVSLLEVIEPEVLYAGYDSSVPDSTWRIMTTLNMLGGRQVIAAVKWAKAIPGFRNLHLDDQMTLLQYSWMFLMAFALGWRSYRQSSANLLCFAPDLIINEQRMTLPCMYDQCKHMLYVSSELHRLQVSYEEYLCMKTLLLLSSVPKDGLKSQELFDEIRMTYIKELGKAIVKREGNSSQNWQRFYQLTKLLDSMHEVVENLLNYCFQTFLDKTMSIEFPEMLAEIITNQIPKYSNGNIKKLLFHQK
# [6] = biological target: Glucocorticoid receptor (Homo sapiens) (UniProt P04150); test: GR-EFC Redistribution (AID 451; calls by dose curve; also: potency is read from the fitted curve at half-maximal effect); conditions: CHO-K1 GR-EFC translocation, beta-gal luminescence, 2 h
# How it was run: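 CHO-K1 cells expressing nuclear EA and GR-ED fragments of b-gal; compounds titrated up to 46 uM final, 2 h at 37 C. GR nuclear translocation read as complemented b-gal luminescence after 1 h RT detection.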
# [7] = biological target: Mitogen-activated protein kinase 10 (Mus musculus) (UniProt Q61831); test: JNK3 AlphaScreen Assay (AID 530);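 also: kinase came from lysate of stimulated human HepG2 cells; signal reports phosphorylation of biotinylated GST-cJun 1-79 at Ser73 with 10 µM ATP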
# How it was run: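 qHTS format: compounds tested as titrations against IL-1beta/TNF-alpha-activated HepG2 lysate JNK3 with biotin-GST-cJun substrate and 10 uM ATP at room temperature. Loss of anti-phospho-cJun AlphaScreen signal indicates inhibition.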
# [8] = biological target: 3',5'-cyclic-AMP phosphodiesterase 4B (Homo sapiens) (UniProt Q07343); test: qHTS Assay for Inhibitors of PDE-IV (AID 607; active = well fitted activation curve with a large enough effect in the main read-out, with a control signal flat, not every such curve was filed as active)
# Chain of 3',5'-cyclic-AMP phosphodiesterase 4B (Homo sapiens) (Q07343 whole entry, looked up): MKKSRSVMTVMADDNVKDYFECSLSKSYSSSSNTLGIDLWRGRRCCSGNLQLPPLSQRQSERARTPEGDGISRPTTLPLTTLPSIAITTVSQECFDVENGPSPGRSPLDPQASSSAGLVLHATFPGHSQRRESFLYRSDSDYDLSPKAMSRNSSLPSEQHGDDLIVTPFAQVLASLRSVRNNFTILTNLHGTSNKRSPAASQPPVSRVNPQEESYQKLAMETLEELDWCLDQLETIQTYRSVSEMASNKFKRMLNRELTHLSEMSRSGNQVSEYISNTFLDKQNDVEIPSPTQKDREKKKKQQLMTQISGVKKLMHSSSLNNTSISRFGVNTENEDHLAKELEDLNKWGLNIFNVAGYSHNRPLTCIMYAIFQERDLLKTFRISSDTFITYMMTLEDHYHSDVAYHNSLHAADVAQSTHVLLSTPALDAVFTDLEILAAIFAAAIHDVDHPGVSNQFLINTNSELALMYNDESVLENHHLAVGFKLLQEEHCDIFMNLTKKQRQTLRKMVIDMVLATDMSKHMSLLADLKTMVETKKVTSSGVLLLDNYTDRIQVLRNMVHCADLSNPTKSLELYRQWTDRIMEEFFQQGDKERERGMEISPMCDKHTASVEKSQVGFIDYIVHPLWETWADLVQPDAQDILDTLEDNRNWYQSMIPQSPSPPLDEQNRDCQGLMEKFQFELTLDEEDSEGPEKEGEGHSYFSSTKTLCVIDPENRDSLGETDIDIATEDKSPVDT
# How it was run: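 HEK293 ACTOne cells with CNG channel (1000/well), endogenous PDE4; membrane potential dye, compounds up to 22.9 uM final. Fluorescence Ex 535/Em 590; RO 20-1724 (100 uM final) as reference.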
# [9] = qHTS Assay for Lipid Storage Modulators (AID 1519; calls by dose curve); conditions: Drosophila S3 cells, BODIPY lipid droplet/cell ratio, laser cytometry, cells loaded with oleic acid; for activity change, negative = inhibition: at 25.7 µM (top of the series)
# How it was run: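 Cells seeded at 5,000 per well were treated with compounds over a concentration series and loaded with oleic acid (400 uM, as added). Lipid droplet fluorescence (488 nm excitation, 500-530 nm channel) was read by laser-scanning cytometry and normalized to 20 uM Triacsin C.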
# [10] = biological target: Ubiquitin carboxyl-terminal hydrolase 1 (Homo sapiens) (UniProt O94782); test: Inhibitors of USP1/UAF1: Pilot qHTS (AID 504865; active = well fitted curve in the direction sought with a large enough effect; an effect the other way counts as inactive or inconclusive;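 also: rhodamine fluorescence freed from ubiquitin-rhodamine substrate followed over time; top concentration of the series differs between compounds; nearly all actives have a fitted effect of over 35% in size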)
# Chain of Ubiquitin carboxyl-terminal hydrolase 1 (Homo sapiens) (O94782 whole entry, looked up): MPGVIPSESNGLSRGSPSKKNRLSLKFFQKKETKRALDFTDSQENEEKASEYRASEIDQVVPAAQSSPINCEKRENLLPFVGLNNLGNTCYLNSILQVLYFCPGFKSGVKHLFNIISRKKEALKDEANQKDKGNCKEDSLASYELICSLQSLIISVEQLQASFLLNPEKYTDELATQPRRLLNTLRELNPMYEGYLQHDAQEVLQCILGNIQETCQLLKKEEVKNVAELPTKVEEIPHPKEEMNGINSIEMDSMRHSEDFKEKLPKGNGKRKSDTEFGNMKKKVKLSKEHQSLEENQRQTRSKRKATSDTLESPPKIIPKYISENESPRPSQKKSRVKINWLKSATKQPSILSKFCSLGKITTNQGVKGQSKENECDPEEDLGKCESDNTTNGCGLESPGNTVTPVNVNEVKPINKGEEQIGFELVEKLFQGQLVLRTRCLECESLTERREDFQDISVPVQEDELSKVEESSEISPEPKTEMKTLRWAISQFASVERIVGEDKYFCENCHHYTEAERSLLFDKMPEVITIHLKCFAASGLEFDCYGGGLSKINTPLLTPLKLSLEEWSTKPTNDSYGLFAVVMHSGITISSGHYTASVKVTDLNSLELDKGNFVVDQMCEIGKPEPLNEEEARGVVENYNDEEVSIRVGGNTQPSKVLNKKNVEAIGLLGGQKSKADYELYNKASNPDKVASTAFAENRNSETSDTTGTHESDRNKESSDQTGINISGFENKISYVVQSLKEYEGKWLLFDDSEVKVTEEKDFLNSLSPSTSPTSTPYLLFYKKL
# How it was run: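 In 50mM HEPES pH 7.8 containing 0.5mM EDTA, 1mM TCEP, 0.1 mg/ml BSA and 0.01% Tween-20, 1nM USP1/UAF1 is exposed to compound for 15 min, then Ub-Rho (150nM final) is added and fluorescence is read over time.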
# [11] = biological target: Luciferin 4-monooxygenase (Photinus pyralis) (UniProt P08659); test: Biochemical firefly luciferase enzyme assay for NPC (AID 624030; active = well fitted curve in the direction sought with a large enough effect; an effect the other way counts as inactive or inconclusive;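 also: purified P. pyralis luciferase at 10 nM with luciferin and ATP substrate; nearly all actives have a fitted effect of over 70% in size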)
# Chain of Luciferin 4-monooxygenase (Photinus pyralis) (P08659 whole entry, looked up): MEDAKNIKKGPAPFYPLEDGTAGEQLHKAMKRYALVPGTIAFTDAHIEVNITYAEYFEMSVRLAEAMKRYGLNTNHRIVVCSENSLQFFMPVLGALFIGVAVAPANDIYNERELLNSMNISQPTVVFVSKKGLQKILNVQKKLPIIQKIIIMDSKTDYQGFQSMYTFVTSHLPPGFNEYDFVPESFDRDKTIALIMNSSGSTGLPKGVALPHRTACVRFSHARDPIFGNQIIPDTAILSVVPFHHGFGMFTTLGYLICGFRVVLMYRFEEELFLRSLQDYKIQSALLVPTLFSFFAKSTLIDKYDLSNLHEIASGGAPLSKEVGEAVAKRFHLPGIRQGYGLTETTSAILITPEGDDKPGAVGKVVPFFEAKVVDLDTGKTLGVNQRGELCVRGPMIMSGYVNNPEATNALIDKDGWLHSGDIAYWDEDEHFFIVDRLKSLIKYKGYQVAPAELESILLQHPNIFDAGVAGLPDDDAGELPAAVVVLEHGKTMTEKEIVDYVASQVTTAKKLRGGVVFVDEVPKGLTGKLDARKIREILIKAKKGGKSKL
# How it was run: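 Purified P. pyralis luciferase at 10 nM in 50 mM Tris Acetate (final), luminescence read within 5 minutes of enzyme addition to compounds. Activity normalised to PTC124 versus DMSO; concentration-response curves classed by r2, magnitude and activity.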
# [12] = biological target: ATP-dependent 6-phosphofructokinase (Trypanosoma brucei brucei) (UniProt O15648); test: qHTS Assay to Find Inhibitors of T. brucei phosphofructokinase: hit validation (AID 492961; active = well fitted curve in the direction sought with a large enough effect; an effect the other way counts as inactive or inconclusive)
# Chain of ATP-dependent 6-phosphofructokinase (Trypanosoma brucei brucei) (O15648 whole entry, looked up): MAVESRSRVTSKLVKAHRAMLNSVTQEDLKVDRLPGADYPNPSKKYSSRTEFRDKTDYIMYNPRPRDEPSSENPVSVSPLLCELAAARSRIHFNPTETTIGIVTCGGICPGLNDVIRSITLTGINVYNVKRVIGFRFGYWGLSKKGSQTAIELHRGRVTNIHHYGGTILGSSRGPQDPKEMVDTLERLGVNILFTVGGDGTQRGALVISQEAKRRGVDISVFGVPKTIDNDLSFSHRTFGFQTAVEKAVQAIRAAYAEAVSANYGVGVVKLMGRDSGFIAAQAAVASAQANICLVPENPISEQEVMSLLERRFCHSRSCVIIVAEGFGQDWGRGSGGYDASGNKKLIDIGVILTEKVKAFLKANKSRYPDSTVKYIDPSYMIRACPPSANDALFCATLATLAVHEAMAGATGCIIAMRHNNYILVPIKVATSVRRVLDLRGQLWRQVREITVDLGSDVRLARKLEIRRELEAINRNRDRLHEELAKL
# How it was run: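 Luminescence from ADP-Glo reports ADP generated as T. brucei PFK (1.25 nM) phosphorylates 0.5 mM fructose-6-phosphate using 0.1 mM ATP. Reactions ran 45 min at room temperature, pH 8.0.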
# [13] = S16 Schwann cell viability assay (CellTiter-Glo assay) (AID 624031; active = well fitted curve in the direction sought with a large enough effect; an effect the other way counts as inactive or inconclusive;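 also: cellular ATP luminescence as a viability measure; nearly all actives have a fitted effect of over 70% in size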)
# How it was run: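 Luminescent ATP read-out (CellTiter-Glo) after 24 h compound exposure of native S16 rat Schwann cells at 37 °C. Signals were normalized between cell-free wells and DMSO-treated cells, set as 0% activity.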
# [14] = qHTS profiling for inhibitors of Plasmodium falciparum proliferation (AID 504749; active = well fitted curve in the direction sought with a large enough effect; an effect the other way counts as inactive or inconclusive; also: nearly all actives have a fitted effect of over 60% in size); conditions: P. falciparum in erythrocytes, SYBR Green DNA, 72 h, at 12.8 µM (top of the series)
# How it was run: (§1)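 Readout was DNA-dye fluorescence from lysed cultures, ex 485/em 535 nm. Parasitized red cells had grown 72 h with compound; data scaled between 0.29 uM artemisinin and DMSO wells and corrected using vehicle-only plates.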
# [15] = system: C2A; test: as above; conditions: P. falciparum in erythrocytes, SYBR Green DNA, 72 h; series mostly up to 12.8 µM
# How it was run: as §1
# [16] = system: CP191; test: as above; conditions: P. falciparum in erythrocytes, SYBR Green DNA, 72 h; series mostly up to 12.8 µM
# How it was run: as §1
# [17] = system: CP250; test: as above; conditions: P. falciparum in erythrocytes, SYBR Green DNA, 72 h; series mostly up to 12.8 µM
# How it was run: as §1
# [18] = system: FAB9; test: as above; conditions: P. falciparum in erythrocytes, SYBR Green DNA, 72 h; series mostly up to 12.8 µM
# How it was run: as §1
# [19] = system: JCK; test: as above; conditions: P. falciparum in erythrocytes, SYBR Green DNA, 72 h; series mostly up to 12.8 µM
# How it was run: as §1
# [20] = system: SC27B; test: as above; conditions: P. falciparum in erythrocytes, SYBR Green DNA, 72 h; series mostly up to 12.8 µM
# How it was run: as §1
# [21] = measured here: cell count channel max response
# [22] = measured here: lipid channel max response
smiles,measurement,setting,value
C/C(=C(/CCO)SSC[C@@H]1CCCO1)N(C=O)Cc1cnc(C)nc1N,outcome,[1],inactive
same,Potency,[2],inactive
same,"activity change, negative = inhibition",[3],-21.3% (inactive)
same,outcome,[4],inactive
same,Potency,[5],> 20.6 µM (inactive)
same,Potency,[6],> 20.6 µM (inactive)
same,Potency,[7],inactive
same,outcome,[8],inactive
same,"activity change, negative = inhibition",[9],-0.641% (inactive)
same,max response,[9]; [21],-21%
same,max response,[9]; [22],-20.8%
same,Potency,[10],inactive
same,Potency,[11],inactive
Cc1n[nH]c(=O)[nH]c1=O,outcome,[1],inactive
same,Potency,[2],inactive
same,"activity change, negative = inhibition",[3],-10% (inactive)
same,outcome,[4],inactive
same,Potency,[5],> 20.6 µM (inactive)
same,Potency,[6],> 20.6 µM (inactive)
same,Potency,[7],inactive
same,outcome,[8],inactive
same,"activity change, negative = inhibition",[9],1.08% (inactive)
same,max response,[9]; [21],-2.21%
same,max response,[9]; [22],-2.22%
same,Potency,[10],inactive
C[N+]12CCC(CC1)[C@@H](OC(=O)C(O)(c1ccccc1)c1ccccc1)C2,outcome,[1],inactive
same,Potency,[2],inactive
same,"activity change, negative = inhibition",[3],-57.3% (active)
same,outcome,[4],inactive
same,Potency,[5],> 20.6 µM (inactive)
same,Potency,[6],> 20.6 µM (inactive)
same,Potency,[7],inactive
same,outcome,[8],inactive
same,"activity change, negative = inhibition",[9],-3.29% (inactive)
same,max response,[9]; [21],-12.1%
same,max response,[9]; [22],-15%
same,outcome,[12],inactive
same,Potency,[11],inactive
same,outcome,[13],inactive
same,"activity, negative = inhibition",[14]; parasite line A,11.6% (inactive)
same,"activity, negative = inhibition",[14]; parasite line B,16% (inactive)
same,Potency,[15],inactive
same,Potency,[16],inactive
same,Potency,[17],inactive
same,Potency,[18],inactive
same,Potency,[19],inactive
same,Potency,[20],inactive
C[C@]12C=CC(=O)C=C1CC[C@@H]1[C@H]3C[C@@H](O)[C@](O)(C(=O)CO)[C@@]3(C)C[C@H](O)[C@]12F,outcome,[1],inactive
same,Potency,[2],inactive
same,"activity change, negative = inhibition",[3],7.24% (inactive)
same,outcome,[4],inactive
same,Potency,[5],0.108 µM (active)
same,Potency,[6],0.0827 µM (active)
same,Potency,[7],inactive
same,outcome,[8],inactive
same,"activity change, negative = inhibition",[9],-1.03% (inactive)
same,max response,[9]; [21],6.41%
same,max response,[9]; [22],6.57%
same,Potency,[10],inactive
C[C@H](CCC(=O)NCC(=O)O)[C@H]1CC[C@H]2[C@H]3[C@@H](C[C@@H](O)[C@]12C)[C@]1(C)CC[C@H](O)C[C@@H]1C[C@@H]3O,outcome,[1],inactive
same,Potency,[2],inactive
same,"activity change, negative = inhibition",[3],15.3% (inactive)
same,outcome,[4],inactive
same,Potency,[5],> 20.6 µM (inactive)
same,Potency,[6],> 20.6 µM (inactive)
same,Potency,[7],inactive
same,outcome,[8],inactive
same,"activity change, negative = inhibition",[9],0.864% (inactive)
same,max response,[9]; [21],-1.04%
same,max response,[9]; [22],-0.773%
same,Potency,[10],inactive
C=C1CC[C@H](O)C/C1=C/C=C1\CCC[C@]2(C)[C@H]1CC[C@H]2[C@@H](C)/C=C\[C@@H](C)C(C)C,outcome,[1],inactive
same,Potency,[2],inactive
same,"activity change, negative = inhibition",[3],1.42% (inactive)
same,outcome,[4],inactive
same,Potency,[5],> 20.6 µM (inactive)
same,Potency,[6],> 20.6 µM (inactive)
same,Potency,[7],inactive
same,outcome,[8],inactive
same,"activity change, negative = inhibition",[9],0.549% (inactive)
same,max response,[9]; [21],-2.49%
same,max response,[9]; [22],-2.71%
same,Potency,[10],inactive
